Assay results from the supplement of paper PMC8975748.
Counter-ions that a name gives are not always drawn. ± gives the standard deviation of the averaged measurements.

system: Saccharomyces cerevisiae BY4741 SeMeCo community; experiment: mean cell size (pixel area) (pixels); higher = larger cells; conditions: 10 µM; 24 h; SM minimal medium
Method in brief: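 A four-plasmid fluorescent Saccharomyces cerevisiae BY4741 community was tested; each plasmid complements one auxotrophy and carries a fluorescent marker. An overnight preculture at OD600 = 1.0 was diluted to OD600 = 0.3, and 70 µl was added to 384-well plates acoustically predosed with drug (final 10 µM) in SM medium for 24 h. Cells were fixed with paraformaldehyde and imaged by automated confocal microscopy, with analysis in Harmony. Mean cell pixel area per well is averaged over 3 replicates. Same SeMeCo high-content imaging drug screen: Selleck FDA-approved drugs at 10 µM, 24 h in SM medium, 384-well plates, 3 replicates.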

SMILES	mean cell size
CN(C)C(=O)Oc1ccc[n+](C)c1 [Pyridostigmine Bromide]	12.54 ± 0.1
NC(=O)CN1CCCC1=O [Piracetam]	12.47 ± 0.028
COc1ccc(C(CN(C)C)C2(O)CCCCC2)cc1 (centres undefined) [Venlafaxine]	12.1 ± 0.091
CC(C)=CCOc1c2occc2cc2ccc(=O)oc12 [Imperatorin]	12.6 ± 0.14
CC[C@@H](C(N)=O)N1CCCC1=O [Levetiracetam]	12.5 ± 0.14
CN1C(=O)COc2c(C(=O)NC3CN4CCC3CC4)cc(Cl)cc21 (centres undefined) [Azasetron HCl]	12 ± 0.075
CC(=O)O[C@H]1C[C@@H]2CC[C@@H]3[C@H](CC[C@@]4(C)[C@H]3C[C@H]([N+]3(C)CCCCC3)[C@@H]4OC(C)=O)[C@@]2(C)C[C@@H]1[N+]1(C)CCCCC1 [Pancuronium dibromide]	12.5 ± 0.19
O=c1cccc2n1C[C@@H]1CNC[C@H]2C1 [Cytisine]	12.6 ± 0.21
Oc1cc(Cl)ccc1Oc1ccc(Cl)cc1Cl [Triclosan]	12.5 ± 0.31
C[C@@H]1O[C@@H](O[C@H]2C[C@@H](O)[C@]3(CO)[C@H]4[C@H](O)C[C@]5(C)[C@@H](C6=CC(=O)OC6)CC[C@]5(O)[C@@H]4CC[C@]3(O)C2)[C@H](O)[C@H](O)[C@H]1O [Ouabain]	12.3 ± 0.32
C=CN1CCCC1=O.II [Povidone iodine]	12.5 ± 0.22
COc1ccc2[nH]cc(CCN)c2c1 [5-Methoxytryptamine]	12.18 ± 0.062
O=C(O[C@H]1C[C@H]2CC[C@@H](C1)[N+]21CCCC1)C(O)(c1ccccc1)c1ccccc1 [Trospium chloride]	12.5 ± 0.18
C#C[C@]1(O)C=C[C@H]2[C@@H]3CCC4=CC(=O)CC[C@@H]4[C@H]3CC[C@@]21CC [Gestodene]	12.5 ± 0.17
Oc1cccc2cccnc12 [8-Hydroxyquinoline]	12.61 ± 0.039
Cc1cc(O)ccc1Cl [Chlorocresol]	12.6 ± 0.13
CCOC(=O)Nc1ccc(NCc2ccc(F)cc2)cc1N [Retigabine]	12.58 ± 0.12

SMILES	mean cell size
CN1[C@@H]2CC[C@H]1C[C@@H](OC(=O)C(CO)c1ccccc1)C2 (some centres undefined) [Atropine sulfate monohydrate]	12.26 ± 0.093
O=[N+]([O-])C(Br)(CO)CO [Bronopol]	12.2 ± 0.43
CC(C)N(CCC(C(N)=O)(c1ccccc1)c1ccccn1)C(C)C (centres undefined) [Disopyramide]	12.27 ± 0.1
CN1c2ccccc2C(NCCCCCCC(=O)O)c2ccc(Cl)cc2S1(=O)=O (centres undefined) [Tianeptine sodium]	12.6 ± 0.24
N#Cc1nn(-c2c(Cl)cc(C(F)(F)F)cc2Cl)c(N)c1[S+]([O-])C(F)(F)F (centres undefined) [Fipronil]	12.3 ± 0.2
O=c1[nH]c2ccccc2n1CCCN1CCC(n2c(=O)[nH]c3cc(Cl)ccc32)CC1 [Domperidone]	12.6 ± 0.23
CC[N+](C)(CC)CCOC(=O)C(O)(c1ccccc1)c1ccccc1 [Methylbenactyzine Bromide]	12.6 ± 0.34
C=CCN1C[C@H](C(=O)N(CCCN(C)C)C(=O)NCC)C[C@@H]2c3cccc4[nH]cc(c34)C[C@H]21 [Cabergoline]	12.2 ± 0.17
CC[C@@]1(O)C(=O)OCc2c1cc1n(c2=O)Cc2cc3ccccc3nc2-1 [Camptothecin]	12.3 ± 0.14
COc1ccc2c(c1)[C@]13CCCC[C@@H]1[C@H](C2)N(C)CC3 [Dextromethorphan hydrobromide hydrate]	12.5 ± 0.24
Cc1cc(C(C#N)c2ccc(Cl)cc2)c(Cl)cc1NC(=O)c1cc(I)cc(I)c1O (centres undefined) [Closantel Sodium]	12.2 ± 0.24
CCCN1C[C@H](CSC)C[C@@H]2c3cccc4[nH]cc(c34)C[C@H]21 [Pergolide Mesylate]	12.4 ± 0.25
COc1cc2c(cc1OC)C1CC(=O)C(CC(C)C)CN1CC2 (centres undefined) [Tetrabenazine (Xenazine)]	12.62 ± 0.049
CN[C@@H]1[C@@H](O)[C@@H](O[C@@H]2[C@@H](O)[C@H](O[C@H]3O[C@H](CN)CC[C@H]3N)[C@@H](N)C[C@H]2N)OC[C@]1(C)O.CN[C@@H]1[C@@H](O)[C@@H](O[C@@H]2[C@@H](O)[C@H](O[C@H]3O[C@H]([C@@H](C)N)CC[C@H]3N)[C@@H](N)C[C@H]2N)OC[C@]1(C)O.CN[C@@H]1[C@@H](O)[C@@H](O[C@@H]2[C@@H](O)[C@H](O[C@H]3O[C@H]([C@@H](C)NC)CC[C@H]3N)[C@@H](N)C[C@H]2N)OC[C@]1(C)O [Gentamicin Sulfate]	12.1 ± 0.15
CN[C@@H]1[C@@H](O)[C@@H](O[C@@H]2[C@@H](O)[C@H](O[C@H]3O[C@H]([C@@H](C)O)[C@@H](O)[C@H](O)[C@H]3N)[C@@H](N)C[C@H]2N)OC[C@]1(C)O [Geneticin (G418 Sulfate)]	11.99 ± 0.045
C[N+]1(C)[C@@H]2C[C@@H](OC(=O)[C@H](CO)c3ccccc3)C[C@H]1[C@@H]1O[C@@H]12 [Methscopolamine]	12.49 ± 0.031
CC1(C)S[C@@H]2[C@H](N)C(=O)N2[C@H]1C(=O)O [6-Aminopenicillanic acid]	12.1 ± 0.25
